Activity calls are given as the source filed them.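 How the source made its calls: active means valid curve fit, half-maximal dose at most 10 µM, and binding change across doses at least 30%; inactive means the rest.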
Tested on: Rab7 GTPase, wild type (Canis lupus familiaris)
Assay: Rab7 wildtype GTP binding inhibitors, SAR follow-up, Cdc42 probe extension project, biochemical, dog Rab7, bead multiplex flow cytometry, round 1 (AID 588393)

## O=C(C#Cc1ccccc1)c1cccc([N+](=O)[O-])c1
  outcome: inactive

## NS(=O)(=O)c1ccc(N2N=C(c3ccccc3)CC2c2ccccc2)cc1 (stereo not drawn)
  outcome: inactive

## COc1ccc(C2CC(c3ccccc3)=NN2c2ccc(S(N)(=O)=O)cc2)cc1 (stereo not drawn)
  outcome: inactive

Source: PubChem BioAssay AID588393 (NMMLSC, 2011)
